Molecules are shown by their SMILES. A number with no mark means an inactive call. For part of these data: Entries with a potency or affinity are not part of this list. The source made the active and inactive calls. No rule for the calls is given here.
For efficacy in this document: 0% is about no effect.

The conditions of the first assay: Ebola virus entry assay, green fluorescence channel.
In the case of `CN(C)CCCO[C@@H]1[C@H]2OC(C)(C)O[C@H]2O[C@@H]1C(O)CO` (stereo partly drawn), the efficacy is -11.8%.

As to `COc1cc(C(=O)NCCCCCC(=O)O)cc(OC)c1OC`, the efficacy was -33.5%.

`CCCCOC(=O)CCCCCCCCC(=O)OCCCC`: the efficacy was -13.9%.

On to `CCC(=O)Oc1ccc2c(c1)CC[C@@H]1[C@@H]2CC[C@@]2(C)[C@H]1C[C@@H](OC(=O)CC)[C@@H]2OC(=O)CC`, for which the efficacy is -23.4%.

As to `CCCc1nc(C)c2c(=O)[nH]c(-c3cc(S(=O)(=O)N4CCN(CC)CC4)ccc3OCC)nn12`, the efficacy is 25.4%.

For the molecule `O=C(NCCc1c[nH]c2ccccc12)c1cccnc1`, the efficacy is 15.6%.

In the case of `CC1(C)[C@@H](OC(=O)CCC(=O)O)CC[C@]2(C)[C@H]3C(=O)C=C4[C@@H]5C[C@@](C)(C(=O)O)CC[C@]5(C)CC[C@@]4(C)[C@]3(C)CC[C@@H]12`, the efficacy is 12.7%.

In the case of `C[N+](C)(C)CCOC(=O)CCC(=O)OCC[N+](C)(C)C`, the efficacy was 18.3%.

For the molecule `CCOC(=O)OC(C)OC1=C(C(=O)Nc2ccccn2)N(C)S(=O)(=O)c2ccccc21` (stereo not drawn), the efficacy is 12.4%.

Regarding `CC(=O)Nc1ccc(OCCOCCOc2ccc(NC(C)=O)cc2)cc1`, the efficacy was 20.2%.

Consider `CCOC(=O)CN1CCCC1=O`, for which the efficacy was 24%.

Consider `C[C@]12CCC(=O)C=C1CC[C@@H]1[C@@H]2C(=O)C[C@@]2(C)[C@H]1CC[C@]2(O)C(=O)CO`, for which the efficacy is 28.7%.

Regarding `CC1(C)OC(=O)Nc2ccc(Br)cc21`, the efficacy was -21.5%.

As to `Clc1ccc(C(Cn2ccnc2)OCc2ccc(Sc3ccccc3)cc2)c(Cl)c1` (stereo not drawn), the efficacy is 29.2%.

On to `Oc1cc(O)c2c(c1)O[C@H](c1ccc(O)c(O)c1)[C@H](O)C2`, for which the efficacy is 34.8%.

Regarding `O=C(O)c1cccc(-c2noc(-c3ccccc3F)n2)c1`, the efficacy was 13.1%.

Turning to `C[N+](C)(C)CC[N+]1(C)Cc2c(Cl)c(Cl)c(Cl)c(Cl)c2C1`, the efficacy was 13.2%.

As for `C/C(=C(\CCOP(=O)(O)O)SC(=O)c1ccccc1)N(C=O)Cc1cnc(C)nc1N`, the efficacy was -17.4%.

Turning to `CCCNC(C)(C)COC(=O)c1ccccc1`, the efficacy is -21%.

`C=C(C)C(=O)OCC(O)CO` (stereo not drawn): the efficacy is -24.2%.

As to `CCOCCOC(=O)/C=C/c1ccc(OC)cc1`, the efficacy was 19.6%.

Turning to `O=S(=O)(c1cccc2cnccc12)N1CCCNCC1`, the efficacy was -11.7%.

For the molecule `CC(C)=CCC/C(C)=C/CC/C(C)=C/C(=O)OCC(=O)[C@@]1(O)CC[C@H]2[C@@H]3CCC4=CC(=O)C=C[C@]4(C)[C@H]3[C@@H](O)C[C@@]21C`, the efficacy is 14.4%.

`CC(C)Cc1ccc(C(C)C(=O)OCc2ccccn2)cc1` (stereo not drawn): the efficacy is -17.6%.

For the molecule `C[C@H]1C[C@H]2[C@@H]3CCC4=CC(=O)C=C[C@]4(C)[C@H]3C(=O)C[C@]2(C)[C@@]1(O)C(=O)CO`, the efficacy was -24.9%.

For `CCN(CC)CC(=O)OCC(=O)[C@@]1(O)CC[C@H]2[C@@H]3CCC4=CC(=O)CC[C@]4(C)[C@H]3[C@@H](O)C[C@@]21C`, the efficacy is 17.3%.

Regarding `CCCc1ncc(C(=O)O)s1`, the efficacy is -25.8%.

As to `OC[C@]1(O)OC[C@@H](O)[C@H](O)[C@@H]1O`, the efficacy is -31%.

In the case of `N#Cc1cc(NC(=O)C(=O)O)c(Cl)c(NC(=O)C(=O)O)c1`, the efficacy was 18.8%.

Turning to `CC(=O)N(CC(O)CN(C(C)=O)c1c(I)c(C(=O)NCC(O)CO)c(I)c(C(=O)NCC(O)CO)c1I)c1c(I)c(C(=O)NCC(O)CO)c(I)c(C(=O)NCC(O)CO)c1I` (stereo not drawn), the efficacy is -12.3%.

Regarding `CC1CCc2cc(F)cc3c(=O)c(C(=O)O)cn1c23` (stereo not drawn), the efficacy was -9.54%.

Turning to `N[C@H]1CN(c2c(F)cc3c(=O)c(C(=O)O)cn(C4C[C@@H]4F)c3c2Cl)CC12CC2` (stereo partly drawn), the efficacy is -25.5%.

With `COc1ccc([C@@H]2Sc3ccccc3NC(=O)[C@@H]2O)cc1`, the efficacy is -10.4%.

On to `O=S(=O)(O)NC1CCCCC1`, for which the efficacy is 14.2%.

`C[C@]12C=CC(=O)C=C1CC[C@H]1[C@@H]3C[C@@H](O)[C@](O)(C(=O)CO)[C@@]3(C)C[C@H](O)[C@@]12F`: the efficacy is 17%.

In the case of `CC(=O)N1CCN(c2ccc(O)cc2)CC1`, the efficacy was 19.8%.

In the case of `C[C@H](CCC(=O)O)[C@H]1CC[C@H]2[C@@H]3C(=O)C[C@@H]4CC(=O)CC[C@]4(C)[C@H]3CC(=O)[C@]12C`, the efficacy was -7.14%.

Regarding `O=c1ccc2ccccc2o1`, the efficacy is 11.1%.

On to `CCC(CC)(CC(=O)Nc1cccc(/C=C/c2nc(C3CCC3)cs2)c1)C(=O)O`, for which the efficacy is -22.5%.

For another assay the following is noted: Ebola virus entry assay, blue channel fluorescence.
Regarding `CN(C)CCCO[C@@H]1[C@H]2OC(C)(C)O[C@H]2O[C@@H]1C(O)CO` (stereo partly drawn), the molecule was called inactive.

Consider `COc1cc(C(=O)NCCCCCC(=O)O)cc(OC)c1OC`, for which the outcome was inactive.

As to `CCCCOC(=O)CCCCCCCCC(=O)OCCCC`, the molecule was classed as inactive.

Consider `CCC(=O)Oc1ccc2c(c1)CC[C@@H]1[C@@H]2CC[C@@]2(C)[C@H]1C[C@@H](OC(=O)CC)[C@@H]2OC(=O)CC`, for which the result was inactive.

In the case of `CCCc1nc(C)c2c(=O)[nH]c(-c3cc(S(=O)(=O)N4CCN(CC)CC4)ccc3OCC)nn12`, the molecule was called inactive.

In the case of `O=C(NCCc1c[nH]c2ccccc12)c1cccnc1`, the outcome was inactive.

Regarding `CC1(C)[C@@H](OC(=O)CCC(=O)O)CC[C@]2(C)[C@H]3C(=O)C=C4[C@@H]5C[C@@](C)(C(=O)O)CC[C@]5(C)CC[C@@]4(C)[C@]3(C)CC[C@@H]12`, the call was inactive.

With `C[N+](C)(C)CCOC(=O)CCC(=O)OCC[N+](C)(C)C`, the outcome was inactive.

Take `CCOC(=O)OC(C)OC1=C(C(=O)Nc2ccccn2)N(C)S(=O)(=O)c2ccccc21` (stereo not drawn): the result was inactive.

Consider `CC(=O)Nc1ccc(OCCOCCOc2ccc(NC(C)=O)cc2)cc1`, for which the result was inactive.

For the molecule `CCOC(=O)CN1CCCC1=O`, the molecule was called inactive.

Take `C[C@]12CCC(=O)C=C1CC[C@@H]1[C@@H]2C(=O)C[C@@]2(C)[C@H]1CC[C@]2(O)C(=O)CO`: the outcome was inactive.

With `CC1(C)OC(=O)Nc2ccc(Br)cc21`, the outcome was inactive.

As to `Clc1ccc(C(Cn2ccnc2)OCc2ccc(Sc3ccccc3)cc2)c(Cl)c1` (stereo not drawn), the outcome was inactive.

As for `Oc1cc(O)c2c(c1)O[C@H](c1ccc(O)c(O)c1)[C@H](O)C2`, the result was inactive.

On to `O=C(O)c1cccc(-c2noc(-c3ccccc3F)n2)c1`, for which the molecule was classed as inactive.

In the case of `C[N+](C)(C)CC[N+]1(C)Cc2c(Cl)c(Cl)c(Cl)c(Cl)c2C1`, the molecule was classed as inactive.

With `C/C(=C(\CCOP(=O)(O)O)SC(=O)c1ccccc1)N(C=O)Cc1cnc(C)nc1N`, the molecule was classed as inactive.

Consider `CCCNC(C)(C)COC(=O)c1ccccc1`, for which the call was inactive.

On to `C=C(C)C(=O)OCC(O)CO` (stereo not drawn), for which the molecule was called inactive.

For the molecule `CCOCCOC(=O)/C=C/c1ccc(OC)cc1`, the molecule was classed as inactive.

Turning to `O=S(=O)(c1cccc2cnccc12)N1CCCNCC1`, the result was inactive.

As for `CC(C)=CCC/C(C)=C/CC/C(C)=C/C(=O)OCC(=O)[C@@]1(O)CC[C@H]2[C@@H]3CCC4=CC(=O)C=C[C@]4(C)[C@H]3[C@@H](O)C[C@@]21C`, the outcome was inactive.

`CC(C)Cc1ccc(C(C)C(=O)OCc2ccccn2)cc1` (stereo not drawn): the molecule was called inactive.

Take `C[C@H]1C[C@H]2[C@@H]3CCC4=CC(=O)C=C[C@]4(C)[C@H]3C(=O)C[C@]2(C)[C@@]1(O)C(=O)CO`: the call was inactive.

In the case of `CCN(CC)CC(=O)OCC(=O)[C@@]1(O)CC[C@H]2[C@@H]3CCC4=CC(=O)CC[C@]4(C)[C@H]3[C@@H](O)C[C@@]21C`, the outcome was inactive.

As for `CCCc1ncc(C(=O)O)s1`, the molecule was called inactive.

As for `OC[C@]1(O)OC[C@@H](O)[C@H](O)[C@@H]1O`, the outcome was inactive.

For the molecule `N#Cc1cc(NC(=O)C(=O)O)c(Cl)c(NC(=O)C(=O)O)c1`, the molecule was classed as inactive.

On to `CC(=O)N(CC(O)CN(C(C)=O)c1c(I)c(C(=O)NCC(O)CO)c(I)c(C(=O)NCC(O)CO)c1I)c1c(I)c(C(=O)NCC(O)CO)c(I)c(C(=O)NCC(O)CO)c1I` (stereo not drawn), for which the call was inactive.

Turning to `CC1CCc2cc(F)cc3c(=O)c(C(=O)O)cn1c23` (stereo not drawn), the molecule was called inactive.

Take `N[C@H]1CN(c2c(F)cc3c(=O)c(C(=O)O)cn(C4C[C@@H]4F)c3c2Cl)CC12CC2` (stereo partly drawn): the molecule was called inactive.

With `COc1ccc([C@@H]2Sc3ccccc3NC(=O)[C@@H]2O)cc1`, the result was inactive.

As for `O=S(=O)(O)NC1CCCCC1`, the call was inactive.

`C[C@]12C=CC(=O)C=C1CC[C@H]1[C@@H]3C[C@@H](O)[C@](O)(C(=O)CO)[C@@]3(C)C[C@H](O)[C@@]12F`: the outcome was inactive.

Consider `CC(=O)N1CCN(c2ccc(O)cc2)CC1`, for which the call was inactive.

For `C[C@H](CCC(=O)O)[C@H]1CC[C@H]2[C@@H]3C(=O)C[C@@H]4CC(=O)CC[C@]4(C)[C@H]3CC(=O)[C@]12C`, the result was inactive.

Take `O=c1ccc2ccccc2o1`: the call was inactive.

For `CCC(CC)(CC(=O)Nc1cccc(/C=C/c2nc(C3CCC3)cs2)c1)C(=O)O`, the molecule was called inactive.

Source of the values: PubChem BioAssay (NCATS).
